Test results: PMC7826789 (International Journal of Molecular Sciences, 2021)

How the values were obtained:
Conditions in all cases: Compound Concentration (nM):1000
MAP4K2 = tested on: MAP4K2
MAP4K3 = tested on: MAP4K3
MAP4K4 = tested on: MAP4K4
MAP4K5 = tested on: MAP4K5
MAPKAPK2 = tested on: MAPKAPK2
MAPKAPK5 = tested on: MAPKAPK5
MARK1 = tested on: MARK1
MARK2 = tested on: MARK2
MARK3 = tested on: MARK3
MARK4 = tested on: MARK4
MAST1 = tested on: MAST1
MEK1 = tested on: T1, MEK1
T1 construct: gene MAP2K1

MEK2 = tested on: T2, MEK2
T2 construct: gene MAP2K2

MEK3 = tested on: T3, MEK3
T3 construct: gene MAP2K3

MEK4 = tested on: T4, MEK4
T4 construct: gene MAP2K4

MEK5 = tested on: T5, MEK5
T5 construct: gene MAP2K5

MEK6 = tested on: T6, MEK6
T6 construct: gene MAP2K6

MELK = tested on: MELK
MERTK = tested on: MERTK
MET(M1250T) = tested on: MET(M1250T)
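Note: KINOMEscan scanMAX binding as percent activity remaining versus control; lower means stronger binding.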

Structure (SMILES) | Percent Control (MAP4K2) | Percent Control (MAP4K3) | Percent Control (MAP4K4) | Percent Control (MAP4K5) | Percent Control (MAPKAPK2) | Percent Control (MAPKAPK5) | Percent Control (MARK1) | Percent Control (MARK2) | Percent Control (MARK3) | Percent Control (MARK4) | Percent Control (MAST1) | Percent Control (MEK1) | Percent Control (MEK2) | Percent Control (MEK3) | Percent Control (MEK4) | Percent Control (MEK5) | Percent Control (MEK6) | Percent Control (MELK) | Percent Control (MERTK) | Percent Control (MET(M1250T))
Cl.c1ccc(Cc2nc3ccc(Nc4ncnc5ccccc45)cc3[nH]2)cc1 [GR269666A] | 92% | 100% | 100% | 100% | 76% | 100% | 100% | 100% | 97% | 96% | 100% | 100% | 100% | 100% | 100% | 2.6% | 92% | 100% | 100% | 100%
NS(=O)(=O)c1ccc(N/N=C2\C(=O)Nc3ccc(C(=O)NCc4ccncc4)cc32)cc1 [GW300657X] | 84% | 99% | 88% | 96% | 100% | 89% | 100% | 91% | 63% | 91% | 33% | 100% | 100% | 41% | 87% | 48% | 79% | 35% | 69% | 82%
COc1cc(C)c(N(C)C(=O)CN(C)C)cc1Nc1nc(Nc2cccc(F)c2C(N)=O)c2cc[nH]c2n1 [GSK2219385] | 100% | 100% | 100% | 100% | 83% | 92% | 100% | 95% | 89% | 89% | 44% | 100% | 100% | 91% | 94% | 85% | 100% | 100% | 87% | 100%
COc1ccc2c(-c3ccnc(Nc4cccc(OC(F)(F)F)c4)n3)cnn2n1 [GW810372X] | 94% | 100% | 100% | 100% | 100% | 100% | 100% | 100% | 100% | 82% | 56% | 100% | 100% | 30% | 82% | 72% | 78% | 96% | 100% | 100%
COc1cc(N2CCN(C(C)C)CC2)ccc1Nc1nc(Nc2ccc(F)cc2C(=O)NC[C@@H](O)CO)c2cc[nH]c2n1 [GSK1392956A] | 91% | 100% | 94% | 96% | 85% | 94% | 90% | 59% | 86% | 100% | 43% | 100% | 100% | 23% | 77% | 96% | 67% | 57% | 77% | 78%
C[C@@H](Oc1cc(-n2cnc3ccc(OC4CCN(C)CC4)cc32)sc1C(N)=O)c1ccccc1Cl [GSK579289A] | 24% | 93% | 49% | 36% | 100% | 100% | 85% | 77% | 80% | 89% | 52% | 94% | 96% | 86% | 98% | 51% | 84% | 70% | 84% | 68%
CC1=C(C(=O)Nc2ccc3[nH]ncc3c2)C(c2ccc3ccccc3c2)CC(=O)N1 (stereo not shown) [GSK270822A] | 100% | 90% | 79% | 93% | 97% | 96% | 91% | 95% | 100% | 76% | 87% | 79% | 74% | 69% | 82% | 70% | 92% | 100% | 100% | 32%
COc1cc(/C=N/Nc2ncnc3[nH]ncc23)ccc1O [GW578748X] | 43% | 100% | 100% | 100% | 100% | 100% | 79% | 100% | 99% | 60% | 78% | 78% | 83% | 79% | 94% | 0.5% | 83% | 15% | 100% | 84%
NS(=O)(=O)c1ccc(Nc2ncc(-c3ccccc3)o2)cc1 [GW572399X] | 82% | 100% | 100% | 100% | 100% | 100% | 100% | 100% | 94% | 100% | 100% | 100% | 100% | 30% | 86% | 59% | 65% | 100% | 100% | 100%
Cl.O=C(O[C@H]1CN[C@H](C#Cc2cc3ncnc(Nc4ccc5c(cnn5Cc5ccccc5)c4)c3s2)C1)N1CCOCC1 [GSK200398A] | 98% | 100% | 83% | 92% | 72% | 90% | 100% | 87% | 83% | 100% | 44% | 69% | 79% | 78% | 97% | 0.4% | 71% | 86% | 100% | 86%
Cl.O=C(Nc1ccc(Oc2ccc3[nH]c(NC(=O)c4ccco4)nc3c2)cc1)Nc1cc(C(F)(F)F)ccc1F [GW683134A] | 85% | 83% | 95% | 84% | 94% | 100% | 100% | 100% | 82% | 100% | 98% | 96% | 99% | 83% | 100% | 19% | 73% | 82% | 0.2% | 27%
CC(C)COC(=O)c1ccc2c(c1)/C(=C/Nc1ccc(S(N)(=O)=O)cc1)C(=O)N2 [GW416981X] | 76% | 95% | 86% | 87% | 100% | 100% | 100% | 73% | 93% | 81% | 100% | 95% | 92% | 68% | 100% | 21% | 83% | 6.4% | 100% | 92%
NS(=O)(=O)c1ccc(N/N=C2\C(=O)Nc3ccc(Cl)cc32)cc1 [GW280670X] | 90% | 94% | 99% | 100% | 100% | 100% | 100% | 100% | 100% | 94% | 100% | 98% | 100% | 100% | 100% | 100% | 99% | 100% | 100% | 100%
CCn1c(-c2nonc2N)nc2c(C#CC(C)(C)O)nc(OCCNC)cc21.Cl [GSK949675] | 84% | 100% | 95% | 57% | 100% | 100% | 100% | 90% | 100% | 100% | 51% | 100% | 100% | 40% | 100% | 100% | 80% | 45% | 80% | 100%
C/C(Nc1ccc(S(N)(=O)=O)cc1)=C1/C(=O)Nc2ccccc21 [GW335962X] | 49% | 67% | 89% | 100% | 100% | 100% | 83% | 72% | 96% | 87% | 77% | 75% | 81% | 76% | 39% | 70% | 74% | 87% | 100% | 91%
CN(C)CCNC(=O)Nc1ccc(N(C)c2ccnc(Nc3ccc(CS(C)(=O)=O)cc3)n2)cc1.Cl [GW830900A] | 80% | 69% | 66% | 77% | 100% | 93% | 84% | 67% | 55% | 100% | 57% | 86% | 77% | 58% | 75% | 1.9% | 100% | 56% | 91% | 22%
Cl.O=C(Nc1ccc(Oc2ccc3[nH]c(NC(=O)c4ccccc4)nc3c2)cc1)Nc1cc(C(F)(F)F)ccc1F [GW709042A] | 88% | 100% | 100% | 99% | 100% | 100% | 61% | 100% | 91% | 76% | 99% | 80% | 98% | 91% | 100% | 51% | 86% | 68% | 8.2% | 78%
O=C(Nc1n[nH]c2nc(-c3ccc(O)cc3)c(Br)cc12)C1CC1 [SB-725317] | 38% | 100% | 84% | 100% | 100% | 100% | 95% | 100% | 100% | 100% | 84% | 100% | 100% | 75% | 100% | 28% | 98% | 100% | 100% | 100%
CN1CCN(C(=O)c2ccc(NC(=O)Nc3ccc(N(C)c4ccnc(Nc5ccc(CS(C)(=O)=O)cc5)n4)cc3)cc2)CC1.Cl [GW830263A] | 43% | 25% | 33% | 32% | 100% | 84% | 44% | 84% | 43% | 92% | 61% | 33% | 40% | 14% | 6% | 0.1% | 82% | 81% | 56% | 2.2%
COc1ccc(COc2ccc(Cc3cnc(N)nc3N)cc2OC)cc1 [GW632580X] | 97% | 82% | 100% | 99% | 95% | 97% | 83% | 93% | 66% | 57% | 93% | 90% | 90% | 93% | 100% | 97% | 100% | 100% | 100% | 100%
